Results reported in PubChem BioAssay (NCI).
The panel holds about 83,000 compounds, 20% with a hit somewhere; the sample as a whole holds those more often.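 Step 1: grow cells in 96-well plates. Step 2: add test compound at a single concentration. Step 3: incubate 48 h. Step 4: record percent growth.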 The source made the active and inactive calls. The calls were made as follows: active = growth percent below 10; inactive = the rest.

Experiments:
Experiment in all cases: NCI-60 one-dose screen, 48 h (100 = growth as untreated, 0 = no growth, -100 = all killed)
Conditions in all cases: 10 µM unless noted
[1] = tested on: NCI-H23 lung
[2] = tested on: NCI-H226 lung
[3] = tested on: NCI-H322M lung
[4] = tested on: HOP-62 NSCLC
[5] = tested on: NCI-H460 lung
[6] = tested on: HOP-92 NSCLC
[7] = tested on: A549/ATCC NSCLC
[8] = tested on: 786-0 renal
[9] = tested on: COLO 205 colon
[10] = tested on: DU-145 prostate
[11] = tested on: MALME-3M melanoma
[12] = tested on: MDA-MB-231 breast
[13] = tested on: RXF 393 renal
[14] = tested on: SF-268 CNS
[15] = tested on: SF-295 CNS
[16] = tested on: SF-539 CNS
[17] = tested on: UACC-257 melanoma
[18] = tested on: M14 melanoma
[19] = tested on: K-562 leukemia
[20] = tested on: NCI-H522 lung

Measured: growth

O=[N+]([O-])c1ccccc1/C=N\NC(=S)N/N=C/c1ccccc1[N+](=O)[O-]
inactive: [1] 70.1% | [2] 83.1% | [3] 63.7% | [4] 56.5% | [5] 10% | [6] 53.7% | [7] 74.8% | [8] 74.9% | [9] 94.6% | [10] 62.1% | [11] 19% | [12] 83% | [13] 76.3% | [14] 41% | [15] 29.8% | [16] 56.3% | [17] 83.2% | [18] 37.6%

Cn1cc(C(=O)c2nc(-c3c[nH]c4ccc(F)cc34)no2)c2cc(F)ccc21
inactive: [1] 88% | [2] 69.5% | [3] 93.6% | [4] 91.2% | [5] 96.4% | [6] 85.5% | [7] 104% | [8] 103% | [9] 94.5% | [10] 101% | [19] 66.1% | [11] 87.3% | [12] 108% | [13] 108% | [14] 96% | [15] 98% | [16] 95.1% | [17] 99.2% | [18] 97%

N#Cc1cnn(-c2nc3c(Cl)cccc3s2)c1N
inactive: [1] 82.6% | [2] 76.2% | [3] 95% | [4] 81.3% | [5] 73.4% | [6] 38.8% | [7] 83.6% | [8] 89.4% | [9] 92.3% | [10] 96% | [19] 92.8% | [11] 85.9% | [12] 60.6% | [13] 92.7% | [14] 87% | [15] 82.3% | [16] 82.2% | [17] 102% | [18] 96.1%

c1ccc(-c2c(-c3ccccc3)[n+](Cc3ccc4ccccc4c3)c(-c3ccc(-c4nc5ccccc5s4)cc3)n2Cc2ccc3ccccc3c2)cc1
active: [1] -82.1% | [2] -79.2% | [3] -92.1% | [4] -90% | [5] -67.3% | [6] -85.4% | [7] -77.1% | [8] -75.4% | [9] -86.1% | [10] -95.4% | [19] -25.2% | [11] -78% | [12] -84.3% | [13] -95.6% | [14] -76.9% | [15] -99.6% | [16] -88.9% | [17] -87.5% | [18] -80.4%

COc1ccc(-c2nc3cc(C(=O)Nc4cc(OC)c(OC)c(OC)c4)ccc3n2C2CCCCC2)cc1
inactive: [1] 93.6% | [2] 86.9% | [3] 97.9% | [4] 105% | [5] 99.7% | [6] 72.7% | [7] 98.6% | [8] 107% | [9] 110% | [10] 103% | [19] 76.1% | [11] 95.6% | [12] 88.6% | [13] 103% | [14] 100% | [15] 104% | [16] 88.6% | [17] 100% | [18] 96%

CN1CCN=C1c1ccc(NC(=O)c2ccc(C(=O)Nc3ccc(C4=NCCN4C)cc3)cc2)cc1
inactive: [1] 90.2% | [2] 98.6% | [4] 97.8% | [5] 91% | [6] 82.5% | [20] 87% | [7] 101% | [8] 101% | [9] 99.6% | [10] 119% | [11] 80.6% | [12] 103% | [14] 111% | [15] 92.9% | [16] 94.1% | [18] 95.9%

COc1ccc(-n2nc(C)c3c(Nc4ccc(NC(=O)Nc5cccc(C(F)(F)F)c5)cc4)ncnc32)cc1
inactive: [2] 34.1% | [10] 18.2% | [14] 22.8%
active: [1] 9.95% | [4] -37.9% | [5] 1.6% | [6] -26.4% | [20] 4.21% | [7] -19.2% | [8] -47.4% | [9] -39.2% | [19] 4.37% | [11] -10.9% | [12] -18.7% | [13] -36% | [15] -44.1% | [16] 2.75% | [17] -1.66% | [18] -0.151%

NC(CSC(c1ccccc1)(c1ccccc1)c1ccc(Cl)cc1)C(=O)O (stereo not given)
active: [1] 8.79% | [5] 7.15% | [6] -15.9% | [20] 5.69% | [7] -9.59% | [9] -13% | [10] -49.7% | [12] -32.8% | [16] -12.3% | [18] -24.2%
inactive: [2] 47.2% | [4] 27.5% | [8] 25.6% | [11] 22.6% | [14] 16.2% | [15] 13.8%
